Only a selection was taken, and hits are over-represented in it overall.
HIV RNase H inh: inhibitors of HIV-1 reverse transcriptase RNase H; RT-RNase H RNA/DNA duplex cleavage, fluorescence; hit rate 1.9% among 65,000; AID 565; inhibition, % at 10 µM; P04585; in the data active means inhibition above about 50%
RmlCD inh mix: mixture blocks RmlC and RmlD coupled enzyme activity | RmlC/RmlD coupled enzyme inhibition, 384-well mixture HTS | inhibition, % at 5.5 µM | hit rate 0.39% among 110,000; in the data active means inhibition above about 30%, passing the limit was not always enough
Numbers without * were called inactive; . = no result given; + = active, no number.

SMILES | HIV RNase H inh | RmlCD inh mix
CC(=O)C1=C(C)NC(SCC(=O)c2ccc(F)cc2)=C(C#N)C1c1ccco1 (stereo unspecified) | -7 | 7
O=C(OC(C(=O)NC1CCCC1)c1ccccn1)c1cccs1 (stereo unspecified) | . | 7
Cc1ccc2nc(SCC(=O)NCC3CCCO3)c(C#N)cc2c1 (stereo unspecified) | 59* | -18
C=CCNC(=O)c1cccc(C(F)(F)F)c1 | . | 9
CCCS(=O)(=O)c1nnnn1-c1cccc(OC)c1 | 55* | -2
COc1cccc(-c2nnc(NC(=O)c3cccc(F)c3)o2)c1 | -1 | -6
N#CC1=C2SCN(Cc3ccccc3)CN2C(=O)CC1c1ccccc1F (stereo unspecified) | 61* | -3
O=C(NCCN1CCOCC1)c1ccc2c(c1)N(Cc1ccccc1)CCS2 | -1 | 18
CCOc1ccccc1N1CCN(c2nc3ccccc3nc2C(C#N)C(=O)OC)CC1 (stereo unspecified) | 6 | 8
CCOc1ccc(-c2nnc3ccc(SCC(=O)N4CCN(c5ccccc5)CC4)nn23)cc1 | -25 | .
Cc1c(C#N)c2ccccc2n1CC(=O)NC(C)c1ccccc1 (stereo unspecified) | . | -1
COc1ccccc1-c1cc(C(=O)NCc2ccco2)no1 | 3 | 4
CCCN(CCC)S(=O)(=O)c1cc(Br)cc2c1N(C(=O)CC)CC2 | -19 | -8
On1c(-c2ccccc2)nc2ccc(Cl)cc21 | . | -2
Fc1c(F)c(C(F)(F)F)c(F)c(F)c1N/N=C\c1cccs1 | . | 14
C/C(=N\NC(=O)c1cccc(F)c1)c1ccc(Br)s1 | . | -11
Cc1cc(C)c(Cn2c(=O)n(CCCC(=O)NCc3ccco3)c(=O)c3ccccc32)c(C)c1 | 80* | -13
CCOC(=O)c1c(-c2ccco2)csc1N | 56* | -6
CCN1C(=O)N(CN2CCOCC2)C2C1N(CN1CCOCC1)C(=O)N2CC (stereo unspecified) | -11 | -8
COc1ccc(/C=N/Nc2ccccc2)cc1Cn1nc(C)c([N+](=O)[O-])c1C | . | 7
CCCc1cc(C(=O)Nc2sc(C)c(CC)c2C#N)no1 | 53* | .
Cc1ccc(CN(Cc2cccnc2)C(=O)CN2C(=O)COc3ccccc32)o1 | -6 | 3
CCOC(=O)c1cc(-c2ccccc2)sc1N | 65* | .
O=Cc1ccc(O)c(O)c1 | . | -12
O=C(c1cc2ccccc2oc1=O)N(Cc1ccco1)CC1CCCO1 (stereo unspecified) | -2 | -14
SMILES | HIV RNase H inh | RmlCD inh mix
O=C(Nc1ccc(N2CCCC2)cc1)c1cccc(F)c1 | 59* | 7
COCCn1c(C)cc(C(=O)COC(=O)CCN2C(=O)c3ccccc3C2=O)c1C | -9 | 4
COc1ccc(NC(=O)c2oc3ccccc3c2NC(=O)c2ccc(OC)c(OC)c2)c(OC)c1 | 6 | .
CCOC(=O)C1=C(C)N=c2s/c(=C3/C(=O)Nc4ccccc43)c(=O)n2C1c1ccc(C)cc1 (stereo unspecified) | . | 4
Cc1oc(-c2ccccc2F)nc1CSCC(=O)NCc1ccc2c(c1)OCO2 | -50 | -5
O=C1c2ccccc2C(Nc2ccc(F)cc2F)N1CCN1CCOCC1 (stereo unspecified) | -1 | -18
CCc1c(C)c2cc(Cl)c(O)c(CN3CCCCC3)c2oc1=O | -7 | 114
Cc1c(C)c2cc(Cl)c(O)c(CN3CCN(C)CC3)c2oc1=O | 3 | 97*
CC(C)CCNC(=O)c1onc(CSc2ccccc2)c1C(=O)NCCC(C)C | . | 5
O=c1oc2c(CN3CCOCC3)c(O)c(Cl)cc2c2c1CCC2 | 0 | 56*
CN(CC(=O)NC1CCCCCC1)S(=O)(=O)c1ccc2c(c1)n(C)c(=O)c(=O)n2C | . | 10
CCCCC(=O)Nc1ccc(C(=O)N2CCN(C)CC2)cc1 | -1 | -4
Cc1oc(C(=O)O)cc1CSCc1cc(C(=O)O)c(C)o1 | 51* | -10
COc1ccc(CNC(=O)CCCCCn2c(SCC#N)nc3cc4c(cc3c2=O)OCO4)cc1 | 57* | 6
Clc1cc(Cl)cc(Nc2ncn[nH]2)c1 | . | -2
Cc1cc(=O)[nH]c2cc(O)ccc12 | . | -2
O=C(Cn1c(NCCCO)nc2ccccc21)c1cccs1 | -9 | -8
N#Cc1nc(-c2cccs2)oc1NCc1ccccc1 | -29 | 47
CCOc1cc2[nH]c(=O)n(CCC(=O)NCCc3ccccc3)c(=O)c2cc1OCC | 64* | 5
O=C(O)CCNC(=O)c1ccc(N=Nc2ccc(O)c(C(=O)O)c2)cc1 | . | 4
CCc1nnc(NC(=O)CSc2nnc(CSc3nc(C)cc(C)n3)n2CC)s1 | 1 | .
COc1ccc(C(=O)Cn2c(C(=O)/C=C/c3ccccc3)nc3ccccc32)cc1 | . | 1
Cc1ccccc1OCc1nc(-c2ccc(NC(=O)c3ccco3)cc2)no1 | 26 | 4
CNCc1cc2ccc(C)cc2[nH]c1=O | 12 | -8
Cc1cc(C)n2c(SCC(=O)N3CCN(S(=O)(=O)c4ccc(Cl)cc4)CC3)nnc2n1 | 70* | -19
SMILES | HIV RNase H inh | RmlCD inh mix
CCOC(=O)N1CCC(N2C(=O)c3ccccc3C2Nc2ccc3c(C)cc(=O)oc3c2)CC1 (stereo unspecified) | 4 | 89*
COC(C)(C)[C@]12CC(O)(c3ccccc3)ON1[C@H]1CCCCC1N2O (stereo partly specified) | -12 | 4
Cc1sc2ncnc(SCC(=O)NC(=O)NCc3ccco3)c2c1C | 31 | -12
CCOC(=O)c1sc(=S)n(-c2ccccc2Cl)c1SC | . | 23
Clc1ccc2nc3ccccn3c2c1 | -26 | 39*
COCCNC(=O)c1cc2c(=O)n3cccc(C)c3nc2n(Cc2ccncc2)c1=N | -10 | 40*
CCC(NC(=O)OC(C)(C)C)C(=O)Oc1ccc2c3c(c(=O)oc2c1)CCC3 (stereo unspecified) | -4 | +
CSc1nc(-c2ccco2)nn1C(=O)c1ccco1 | 6 | 10
CCOC(=O)c1c(NC(=O)c2cc(CC(C)C)on2)sc(C(C)=O)c1C | . | -15
CCc1cc(=O)oc2c(CN3CCCC3)c(O)c(Cl)cc12 | -5 | 90*
Cn1nnnc1SCC1=C(C(=O)O)N2C(=O)[C@@H](NC(=O)[C@H](O)c3ccccc3)[C@H]2SC1 | 61* | -19
O=C(c1ccco1)N1CCN(C(=O)c2cc(-c3ccncc3)nc3ccc(Br)cc23)CC1 | 7 | 7
COc1cccc(C2C(C#N)=C(N)Oc3cc(C)oc(=O)c32)c1OC (stereo unspecified) | -8 | -12
Cc1[nH]n(C(N)=S)c(=O)c1C(c1ccccc1)C(C#N)C#N (stereo unspecified) | 51* | 0
CCOC(=O)c1c(-c2ccccc2)csc1NC(=O)c1nn(CC)cc1Br | 67* | 131
Nc1ccc(N2CCCCC2)cc1N1CCCCC1 | -3 | .
CCCCN(CC)C(=O)c1cc2cc3ccc(OC)cc3nc2o1 | . | -4
COc1ccc(Oc2cc(C(F)(F)F)cnc2C(N)=O)cc1 | . | 5
O=C(O)CCc1ccc(-c2cccs2)n1NC(=O)c1ccc(O)cc1 | 51* | -44
CCOC(=O)c1cc(OC(=O)c2cccs2)n(-c2ccccc2)n1 | 50* | -8
CCOc1cccc(-c2nnc3sc(-c4cc(OC)c(OC)c(OC)c4)nn23)c1 | -3 | .

Screens from PubChem.
